In PubChem BioAssay (EPA / NIEHS):
Where “and” joins values, the source holds several entries; their conditions need not be identical. Identical values can stand only once. Results filed as inconclusive are left out. Some compounds were tested as several samples or in several runs, with calls that do not always agree. Calls of active or inactive are those of the source. How the source made its calls, unless noted: active means hit-call score of the fitted dose curve at least 0.9, where 1 is the maximum; inactive means score below 0.9.

Assays:
[1] = ACEA_ER_80hr: ACEA Biosciences xCELLigence Real-Time Cell Analysis on Estrogen Receptor Agonism for Proliferation (AID 2282667; active means hit-call score of the fitted dose curve at least 0.9, where 1 is the maximum); settings: T47D proliferation, impedance (xCELLigence), 80 h
In short: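 Impedance readout (RT-CES) of T47D proliferation at 80 h post-dose; gain of signal vs DMSO baseline. Compounds: 8 conc, 1:4 serial, top 100 uM final, ≤0.5% DMSO; biological duplicate.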

[2] = ATG_CRE_CIS: Attagene CIS-FACTORIAL HepG2 Assay for human cAMP Responsive Element (CRE) binding protein 3 (AID 2282926); settings: HepG2 CRE cis-reporter, Attagene multiplexed mRNA; actives raise or lower the signal
In short: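 Endogenous CRE-binding activity in HepG2 is reported through a cis-regulated transfected reporter. Following a day of exposure, mRNA levels are determined by reverse transcription PCR and fluorescent fragment analysis; fits run in both directions versus DMSO.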

[3] = molecular target: CCAAT/enhancer-binding protein beta (Homo sapiens) (UniProt P17676); test: ATG_C_EBP_CIS: Attagene CIS-FACTORIAL HepG2 Assay for human CCAAT/Enhancer Binding Protein (C/EBP) beta (AID 2282927); settings: HepG2 Attagene cis-factorial transcription factor reporter; actives raise or lower the signal
In short: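 HepG2, transient MRTU transfection, 24 h treatment. RT-PCR plus CE fluorescence; DMSO negative control, bidirectional fit.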

[4] = ATG_CMV_CIS: Attagene CIS-FACTORIAL HepG2 Assay for human CMV (Internal Marker) (AID 2282928); settings: HepG2 CMV promoter reporter, transcription factor profiling; actives raise or lower the signal;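 further: endpoint acts as a background internal control marker rather than a target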
In short: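 Endogenous transcription factor activity read in HepG2 via transfected cis-promoter reporter units. After 24 h dosing, reporter mRNA measured by RT-PCR/capillary electrophoresis; gain or loss of signal fit relative to DMSO.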

[5] = ATG_DR4_LXR_CIS: Attagene CIS-FACTORIAL HepG2 Assay for human Liver X Receptor (LXR), DR4 submotif (AID 2282929); settings: HepG2 Attagene DR4 cis-reporter, mRNA transcription; actives raise or lower the signal
In short: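 Fluorescence intensity of labelled reporter cDNA fragments, separated by capillary electrophoresis, gives the signal. HepG2 cells bearing cis-regulated reporter constructs were treated 24 h; activity fitted bidirectionally relative to DMSO negative control.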

[6] = molecular target: Aryl hydrocarbon receptor (Homo sapiens) (UniProt P35869); test: ATG_Ahr_CIS: Attagene CIS-FACTORIAL HepG2 Assay for human Aryl Hydrocarbon Receptor (Ahr) (AID 2282930); settings: HepG2 AhR cis-factorial reporter transcription; actives raise or lower the signal
In short: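 Endogenous factor activity is tracked through cis-promoter reporter units transfected into HepG2 cells. Transcript levels at 24 h are read by fluorescent RT-PCR and capillary electrophoresis, with activity in either direction scored relative to DMSO.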

[7] = ATG_AP_1_CIS: Attagene CIS-FACTORIAL HepG2 Assay for human Activator Protein 1 (AP-1) (AID 2282931); settings: HepG2 Attagene cis-factorial AP-1 reporter mRNA; actives raise or lower the signal
In short: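 Multiplexed HepG2 reporter assay, 24 h dosing. mRNA induction detected by RT-PCR plus capillary electrophoresis. Activity fitted in both directions against DMSO.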

[8] = ATG_AP_2_CIS: Attagene CIS-FACTORIAL HepG2 Assay for human Activator Protein 2 (AP-2) (AID 2282932); settings: HepG2 AP-2 cis-reporter, Attagene transcription factor profiling; actives raise or lower the signal
In short: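 Multiplexed mRNA reporter assay in HepG2: cis-regulated units report endogenous factor activity after 24 h treatment. Fluorescence from capillary electrophoresis of RT-PCR products gives the signal, with DMSO as baseline.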

[9] = ATG_BRE_CIS: Attagene CIS-FACTORIAL HepG2 Assay for human Bone Morphogenetic Protein (BMP) Response Element (BRE) (AID 2282933); settings: HepG2 BMP response element reporter, Attagene transcription factor profiling; actives raise or lower the signal
In short: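 Endogenous transcription factor activity read in transiently transfected HepG2 cells after 24 h chemical exposure. Bidirectional curve fitting against DMSO; readout is reporter transcript level by RT-PCR with capillary electrophoresis of labelled products.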

[10] = molecular target: Retinoic acid receptor alpha (Homo sapiens) (UniProt P10276); test: ATG_DR5_RAR_CIS: Attagene CIS-FACTORIAL HepG2 Assay for human Retinoic Acid Receptor Alpha (RARE), DR5 submotif (AID 2282934); settings: HepG2 Attagene cis-factorial RARE DR5 reporter, mRNA; actives raise or lower the signal;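 on AC50: reporter responds to endogenous RAR alpha beta and gamma in HepG2 not RARA alone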
In short: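 After 24 h of chemical exposure, transiently transfected HepG2 cells were lysed for total RNA; the DR5-regulated reporter transcript was quantified via RT-PCR and capillary electrophoresis, with activity fitted bidirectionally against DMSO.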

Measured: AC50

Sequence of Aryl hydrocarbon receptor (Homo sapiens) (P35869 whole entry, looked up): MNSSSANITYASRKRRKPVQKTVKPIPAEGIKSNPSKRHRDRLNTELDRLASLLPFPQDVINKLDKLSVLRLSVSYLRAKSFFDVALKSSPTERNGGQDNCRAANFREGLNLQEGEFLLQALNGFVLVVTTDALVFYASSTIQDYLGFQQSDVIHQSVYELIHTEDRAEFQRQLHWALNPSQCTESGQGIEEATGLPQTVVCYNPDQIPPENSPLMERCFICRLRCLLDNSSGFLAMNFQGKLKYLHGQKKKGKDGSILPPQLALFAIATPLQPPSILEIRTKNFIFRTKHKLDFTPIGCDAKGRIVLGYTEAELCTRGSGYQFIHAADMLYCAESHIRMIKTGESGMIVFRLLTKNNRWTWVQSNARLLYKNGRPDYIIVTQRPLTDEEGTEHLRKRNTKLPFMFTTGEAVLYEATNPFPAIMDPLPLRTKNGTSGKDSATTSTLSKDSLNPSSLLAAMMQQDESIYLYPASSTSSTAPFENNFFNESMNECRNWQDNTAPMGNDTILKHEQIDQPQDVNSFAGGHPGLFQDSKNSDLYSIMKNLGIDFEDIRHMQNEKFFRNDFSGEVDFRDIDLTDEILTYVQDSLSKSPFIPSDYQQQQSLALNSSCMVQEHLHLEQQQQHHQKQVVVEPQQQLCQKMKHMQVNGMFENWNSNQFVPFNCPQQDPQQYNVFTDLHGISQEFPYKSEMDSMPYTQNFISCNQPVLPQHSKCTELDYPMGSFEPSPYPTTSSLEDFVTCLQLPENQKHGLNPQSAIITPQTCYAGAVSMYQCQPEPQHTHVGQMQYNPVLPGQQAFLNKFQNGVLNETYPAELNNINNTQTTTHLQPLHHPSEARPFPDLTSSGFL
Sequence of CCAAT/enhancer-binding protein beta (Homo sapiens) (P17676 whole entry, looked up): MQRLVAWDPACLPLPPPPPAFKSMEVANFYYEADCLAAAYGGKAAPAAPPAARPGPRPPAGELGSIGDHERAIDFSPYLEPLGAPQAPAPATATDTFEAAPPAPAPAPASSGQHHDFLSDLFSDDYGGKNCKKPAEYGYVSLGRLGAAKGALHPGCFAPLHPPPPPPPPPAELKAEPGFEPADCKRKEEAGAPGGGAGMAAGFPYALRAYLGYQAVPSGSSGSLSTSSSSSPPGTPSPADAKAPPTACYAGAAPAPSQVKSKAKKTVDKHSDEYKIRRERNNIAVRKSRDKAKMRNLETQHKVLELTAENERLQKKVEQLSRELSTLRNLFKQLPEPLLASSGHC
Sequence of Retinoic acid receptor alpha (Homo sapiens) (P10276 whole entry, looked up): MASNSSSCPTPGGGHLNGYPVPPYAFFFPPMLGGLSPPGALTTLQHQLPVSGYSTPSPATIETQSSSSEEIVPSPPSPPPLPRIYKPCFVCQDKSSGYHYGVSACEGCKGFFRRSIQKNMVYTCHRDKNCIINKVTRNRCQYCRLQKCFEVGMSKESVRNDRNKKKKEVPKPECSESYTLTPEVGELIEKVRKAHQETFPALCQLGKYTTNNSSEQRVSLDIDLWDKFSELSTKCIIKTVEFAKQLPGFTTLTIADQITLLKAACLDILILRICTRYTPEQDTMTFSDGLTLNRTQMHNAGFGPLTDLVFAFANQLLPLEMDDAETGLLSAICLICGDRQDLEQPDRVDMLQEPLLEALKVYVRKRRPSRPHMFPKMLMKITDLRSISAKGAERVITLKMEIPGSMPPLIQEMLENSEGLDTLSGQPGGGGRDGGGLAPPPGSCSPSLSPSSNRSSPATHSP

C=CC(=O)OCC(F)(F)C(F)(F)C(F)(F)C(F)(F)COC(=O)C=C
inactive: [1] | [6] | [8] | [9]
active: [2] 43.5 µM | [3] 50 µM | [4] 58.1 µM | [5] 31.3 µM | [7] 50 µM | [10] 60.6 µM

CO[Si](OC)(c1ccccc1)c1ccccc1
inactive: all assays above

CCCCCC=O
not listed: [5] | [10]
inactive: all other assays above

CC(C)=CCCC(C)CCOC(=O)C(C)C (stereo unspecified)
inactive: all assays above

O=P(O)(O)OCCC(F)(F)C(F)(F)C(F)(F)C(F)(F)C(F)(F)C(F)(F)F
inactive: all assays above

COC(=O)CCC(F)(F)C(F)(F)C(F)(F)C(F)(F)F
inactive: all assays above

CCCCCCCOC(=O)c1ccccc1C(=O)OCCCCCCC
inactive: all assays above

CCCCCCCCC(F)(F)C(F)(F)C(F)(F)C(F)(F)C(F)(F)C(F)(F)F
inactive: all assays above

CCCCCCS
inactive: all assays above

CC(C)(C)c1ccc(OC2CCCCC2O)cc1 (stereo unspecified)
active: [4] 48.8 µM | [7] 24.5 µM | [9] 42.4 µM
inactive: all other assays above

CCc1ccc(C(c2ccc(CC)cc2)C(Cl)Cl)cc1
active: [4] 100 µM | [5] 51 µM | [7] 66.5 µM
inactive: all other assays above

O[Si](c1ccccc1)(c1ccccc1)c1ccccc1
active: [5] 9.89 µM | [7] 100 µM | [9] 32.3 µM
inactive: all other assays above

CCc1c(Br)c(Br)c(Br)c(Br)c1Br
active: [10] 16.4 µM
inactive: all other assays above

FC(F)(F)C(F)(F)C(F)(F)N(C(F)(F)C(F)(F)C(F)(F)F)C(F)(F)C(F)(F)C(F)(F)F
inactive: all assays above

O=S(=O)(O)C(F)(F)C(F)(F)C(F)(F)C(F)(F)C(F)(F)C(F)(F)C(F)(F)F
active: [3] 70.3 µM and 50 µM | [7] 100 µM | [9] 100 µM
inactive: [1] | [2] | [4] | [6] | [7] | [8] | [9] | [10]

CCCCCCOC(=O)c1ccccc1O
inactive: all assays above

CNC(=S)NC
inactive: all assays above

CCCCNc1ccccc1
inactive: all assays above

FC(F)(F)C(F)(F)C(F)(F)C(F)(F)C(F)(F)C(F)(F)C(F)(F)C(F)(F)CCS
inactive: all assays above

CCCCCCC(C)OC(=O)CCCCC(=O)OC(C)CCCCCC (stereo unspecified)
inactive: all assays above

C=C(C)C(=O)OCC(F)(F)C(F)(F)C(F)(F)C(F)(F)C(F)(F)C(F)(F)C(F)(F)F
inactive: all assays above

CC(C)OC(=O)c1ccccc1C(=O)OC(C)C
inactive: all assays above

C=CC/C=C/C/C=C/C/C=C/C
inactive: all assays above

O=C(Cl)C(F)(F)C(F)(F)C(F)(F)C(F)(F)C(F)(F)C(F)(F)C(F)(F)C(F)(F)F
active: [5] 13 µM | [7] 16.1 µM
inactive: all other assays above

c1ccc(B(c2ccccc2)c2ccccc2)cc1
active: [1] 7.09 µM | [4] 71 µM | [6] 32.8 µM
not listed: [5]
inactive: all other assays above

C1COCCN1
not listed: [5]
inactive: all other assays above

Cc1ccc(S(=O)(=O)OCC(F)(F)C(F)(F)C(F)(F)C(F)(F)C(F)(F)C(F)F)cc1
not listed: [5]
inactive: all other assays above

CC/C=C\CCOC(C)=O
not listed: [5]
inactive: all other assays above

OCC(F)(F)C(F)(F)C(F)(F)C(F)F
not listed: [5]
inactive: all other assays above

O=C(O)C(F)(F)C(F)(F)F
not listed: [5]
inactive: all other assays above

NC(=O)C(F)(F)C(F)(F)C(F)(F)C(F)(F)F
not listed: [5]
inactive: all other assays above

C#C[C@]1(O)CC[C@H]2[C@@H]3CCc4cc(OC)ccc4[C@H]3CC[C@@]21C
active: [1] 0.0054 µM | [4] 48.2 µM
not listed: [5]
inactive: all other assays above

CC(Cc1ccc(O)c(O)c1)C(C)Cc1ccc(O)c(O)c1 (stereo unspecified)
active: [2] 22.9 µM
not listed: [5]
inactive: all other assays above

CCCCCCCCCCCCCCCC[N+](C)(C)Cc1ccccc1
active: [4] 44.8 µM | [8] 51.9 µM
not listed: [5]
inactive: all other assays above

O=C(C=Cc1ccccc1)OCC=Cc1ccccc1
not listed: [5]
inactive: all other assays above

O=C(O)C(F)(OC(F)(F)C(F)(OC(F)(F)C(F)(F)C(F)(F)F)C(F)(F)F)C(F)(F)F (stereo unspecified)
not listed: [5]
inactive: all other assays above

Nc1ccc(S(=O)(=O)Nc2nccs2)cc1
not listed: [5]
inactive: all other assays above

O=C(O)C(F)(F)C(F)(F)C(F)(F)C(F)(F)C(F)(F)C(F)(F)C(F)(F)C(F)(F)C(F)(F)C(F)(F)C(F)(F)C(F)(F)C(F)(F)F
active: [7] 42.8 µM
not listed: [5]
inactive: all other assays above

CS(C)(=O)=O
not listed: [5]
inactive: all other assays above

O=C(OCCOCCOCCOC(=O)c1ccccc1)c1ccccc1
active: [1] 10.8 µM
not listed: [5]
inactive: all other assays above

OCC(F)(F)C(F)(F)C(F)(F)C(F)(F)C(F)(F)C(F)F
not listed: [5]
inactive: all other assays above

Nc1ccc([N+](=O)[O-])cc1O
active: [6] 25.5 µM
not listed: [5]
inactive: all other assays above

C=CC(F)(F)C(F)(F)C(F)(F)C(F)(F)C(F)(F)C(F)(F)C(F)(F)C(F)(F)F
not listed: [5]
inactive: all other assays above

COC(=O)C1CCC(C(=O)OC)CC1 (stereo unspecified)
not listed: [5]
inactive: all other assays above

FC(F)(F)C(F)(F)C(F)(F)CI
not listed: [5]
inactive: all other assays above

CCC(=O)OCCc1ccccc1
not listed: [5]
inactive: all other assays above

FC(F)(F)C(F)(F)C(F)(F)C(F)(F)C(F)(F)C(F)(F)C(F)(F)C(F)(F)F
not listed: [5]
inactive: all other assays above
